This is a sample that favours compounds with a hit; in the whole collection about 10% have one here.
NPR1 antag = Natriuretic polypeptide receptor (hNpr1) antagonism - Primary qHTS; AID 1347048, 2019; 76,000 compounds, 1.6% hits; Atrial natriuretic peptide receptor 1 (Homo sapiens), P16066; HEK293 hNpr1 GloSensor cGMP, ANP-stimulated luminescence; Potency, µM (doses to about 46.3 µM), inactives show top-dose activity change, negative = inhibition, usual class: inhibitors; calls by dose curve; further: nearly all actives have a fitted effect of over 60% in size
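HEK293 cells stably expressing human Npr1 and cGMP GloSensor pGS-40F, loaded 2 h with 2% GloSensor reagent, given compound 30 min at room temperature. Luminescence read before and 20 min after 0.1 nM hNppA.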
HEK cytotox = Cytotoxic Profiling in HEK 293 Cell Line of Diverse Libraries Using Quantitative High-Throughput Screening | AID 1345083, 2018 | 94,000 compounds, 6.6% hits | HEK 293 viability, ATP luminescence (CellTiter-Glo), 48-72 h | Potency, µM (top dose mostly 115 µM), inactives show top-dose activity change, negative = cytotoxicity, most hits filed as inhibitors; further: nearly all actives have a fitted effect of over 60% in size
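HEK 293 cells seeded at 250 cells/well were exposed to compound for 48 or 72 hr at 37 degree Celsius. Viability taken as ATP content by CellTiter-Glo luminescence.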
NIH3T3 tox = Cytotoxic Profiling in NIH 3T3 Cell Line of Diverse Libraries Using Quantitative High-Throughput Screening. NIH 3T3 viability, CellTiter-Glo ATP luminescence, 48-72 h. AID 1345082, 2018. 94,000 compounds, 4.3% hits. Potency, µM (doses to about 96.7 µM), inactives show at the top dose activity change, negative = cytotoxicity, most hits filed as inhibitors; further: nearly all actives have a fitted effect of over 55% in size
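Viability of NIH 3T3 cells after 48 or 72 hr compound treatment at 37 °C was assessed by CellTiter-Glo, with luminescence imaged following a 10 min room-temperature step.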
GPT2 inh = Primary qHTS assay for inhibitors of Glutamate pyruvate transaminase 2 (GPT2); Alanine aminotransferase 2 (Homo sapiens), Q8TD30; Recombinant GPT2, coupled pyruvate oxidase/HRP Amplex Red fluorescence; Potency, µM (doses to about 57.7 µM), without a hit: at the top dose activity change, negative = inhibition, actives largely listed as inhibitors; 100,000 compounds, 0.25% hits; AID 1671188, 2021; further: nearly all actives have a fitted effect of over 60% in size
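Inhibition is scored from Amplex Red fluorescence generated when pyruvate oxidase and HRP act on pyruvate released by GPT2. Reactions contain 10ng/uL enzyme, 250uM a-KG and 2mM L-alanine and run 30 min at room temperature.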
Luciferase inh = Firefly luciferase inhibition profiling of diverse chemical library using quantitative high-throughput screening; Luciferin 4-monooxygenase (Photinus pyralis), P08659; 76,000 compounds, 2.5% hits; Potency, µM (top dose mostly 115 µM), actives largely listed as inhibitors; purified P. pyralis luciferase, luminescence, biochemical; AID 1347043, 2019; further: nearly all actives have a fitted effect of over 65% in size
Target sequence (P08659 whole entry, looked up): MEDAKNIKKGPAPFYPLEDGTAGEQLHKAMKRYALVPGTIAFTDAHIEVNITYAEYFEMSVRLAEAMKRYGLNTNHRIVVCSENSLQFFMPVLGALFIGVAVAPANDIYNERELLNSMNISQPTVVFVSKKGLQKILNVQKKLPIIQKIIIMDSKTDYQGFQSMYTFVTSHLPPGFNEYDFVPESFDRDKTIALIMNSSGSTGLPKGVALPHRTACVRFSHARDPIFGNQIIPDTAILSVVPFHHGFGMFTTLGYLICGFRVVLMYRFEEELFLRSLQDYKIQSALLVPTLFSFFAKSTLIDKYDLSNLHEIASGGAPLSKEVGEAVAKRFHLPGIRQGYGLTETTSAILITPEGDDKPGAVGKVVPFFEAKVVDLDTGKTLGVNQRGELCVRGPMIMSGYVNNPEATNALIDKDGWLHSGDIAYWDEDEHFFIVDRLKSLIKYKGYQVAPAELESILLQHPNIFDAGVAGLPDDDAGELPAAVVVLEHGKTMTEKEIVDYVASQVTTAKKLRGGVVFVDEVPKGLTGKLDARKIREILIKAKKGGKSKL
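Purified 10nM P. pyralis luciferase with 10uM D-luciferin and 10uM ATP in 50mM Tris acetate pH 7.5, 10mM Mg acetate, 0.01% Tween-20, 0.05% BSA. qHTS titration; luminescence read by CCD imager.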
Starred values were filed as active, the others as inactive; [ ] = dose if it differs, or a comment. Unless noted, the call rests on the fitted dose curve; in most records, active means well fitted curve in the direction sought with a large enough effect; inconclusive means small, poorly fitted or top-dose-only effect, or another doubt; inactive means no such curve, though single readings can be large; an effect the other way counts as inactive or inconclusive. On the % scale 0 is the no-effect control and ±100 the full control effect; potency means the concentration at half of the fitted maximal effect.

How did COc1cccc(NC(=O)N2CCCC(Cn3c(C)nc4cccnc43)C2)c1 (centres undefined) do in these assays?
NPR1 antag: -1%; HEK cytotox: 12%; NIH3T3 tox: 1%; GPT2 inh: -5%; Luciferase inh: inactive

What do the screens show for `O=C(NCc1ccc2c(c1)OCO2)c1cnc2c(c1)N([S+](=O)([O-])c1cccnc1)CCC2`?
NPR1 antag: 4%; HEK cytotox: -17%; NIH3T3 tox: inconclusive; GPT2 inh: inconclusive; Luciferase inh: inactive

Results for COc1ccccc1CNC(=O)C1CCN(c2nccc(Nc3ccccc3F)n2)CC1 ?
HEK cytotox: inconclusive; NIH3T3 tox: inconclusive; GPT2 inh: inactive

How did COc1ccc(NC(=O)N2Cc3[nH]cnc3C[C@H]2c2nc(-c3ccc(C)cc3)no2)cc1 do in these assays?
NPR1 antag: inconclusive; HEK cytotox: inconclusive; NIH3T3 tox: inconclusive; GPT2 inh: -5%[88.5 µM]; Luciferase inh: 63µM*

How did CC(C(=O)NCCc1ccccc1)N1C(=O)COc2ccc(C(=O)COc3ccc(Cl)cc3)cc21 (centres undefined) do in these assays?
NPR1 antag: -4%; HEK cytotox: 45µM*; NIH3T3 tox: inconclusive; GPT2 inh: -1%; Luciferase inh: inactive

How did OCc1cccc(-c2ccc3ncc(Nc4ccnc(N5CCOCC5)c4)n3n2)c1 do in these assays?
NPR1 antag: 6%[70.6 µM]; HEK cytotox: 100µM*; NIH3T3 tox: inconclusive; GPT2 inh: 1%[88.5 µM]; Luciferase inh: inconclusive

What do the screens show for `Cn1ncc2c(C(=O)NCCc3cccc(F)c3)cc(-c3ccccc3C(F)(F)F)nc21`?
HEK cytotox: 40µM*; NIH3T3 tox: inconclusive

How did O=C1Nc2ccccc2CC12CCCN(Cc1ccccc1)C2 (centres undefined) do in these assays?
HEK cytotox: -24%[172 µM]; NIH3T3 tox: -12%[138 µM]; GPT2 inh: inactive

What do the screens show for `CC1(C(=O)NCc2ccncc2)CCCc2cnc(Nc3ccccc3)nc21` (centres undefined)?
NPR1 antag: 0%[70.6 µM]; HEK cytotox: -24%[172 µM]; NIH3T3 tox: 100µM*; GPT2 inh: inactive; Luciferase inh: inactive

Results for COc1ccc(Nc2ccnc(N3CCC(C(=O)NCC4CC4)CC3)n2)cc1 ?
HEK cytotox: inconclusive; NIH3T3 tox: 40µM*; GPT2 inh: -43%

What do the screens show for `Cc1ccc(CN2CC[C@H](c3nnc(-c4ccccc4)o3)C2)cc1`?
NPR1 antag: 1%[70.6 µM]; HEK cytotox: inconclusive; NIH3T3 tox: inconclusive; GPT2 inh: -1%[88.5 µM]; Luciferase inh: inconclusive

What do the screens show for `CCOC(=O)CN1C(=O)CN(C(=O)Cc2ccccc2)CCC(OC)c2ccccc21` (centres undefined)?
HEK cytotox: 2%; NIH3T3 tox: inconclusive

How did Cc1ccccc1-c1cc(-c2cn[nH]c2)c2cncn2c1 do in these assays?
NPR1 antag: -23%[70.6 µM]; HEK cytotox: inconclusive; NIH3T3 tox: 71µM*; GPT2 inh: -4%[88.5 µM]; Luciferase inh: inactive

How did CN1CC2(CCN(Cc3cn(C)c4ccccc34)CC2)CC1C(=O)N1CCOCC1 (centres undefined) do in these assays?
NPR1 antag: -12%; HEK cytotox: inconclusive; NIH3T3 tox: -25%; GPT2 inh: inconclusive; Luciferase inh: inactive

How did O=C(NCC(F)F)C1CCCCN1Cc1ccc(-c2cccs2)cc1 (centres undefined) do in these assays?
HEK cytotox: 25µM*; NIH3T3 tox: -25%; GPT2 inh: 0%

From PubChem BioAssay
